Compounds with a hit are over-represented: about 21% of the library has one in this group of screens.
ClpP mod: qHTS Assay for Activators of ClpP; purified B. subtilis ClpP, FRET peptide cleavage, 20 min; Potency, µM (doses to about 57.5 µM), inactives show at the highest dose activity change, negative = active; hit rate 1.9% among 340,000; active means well fitted falling curve with a large enough effect; inconclusive means small, poorly fitted or top-dose-only effect; inactive means no such curve, though single readings can be large or run the other way; further: potency means the concentration at half of the fitted maximal effect; the source files actives as falling curves though it sought activators and does not explain the sign; nearly all actives have a fitted effect of over 65% in size
Target sequence (P80244 whole entry, looked up): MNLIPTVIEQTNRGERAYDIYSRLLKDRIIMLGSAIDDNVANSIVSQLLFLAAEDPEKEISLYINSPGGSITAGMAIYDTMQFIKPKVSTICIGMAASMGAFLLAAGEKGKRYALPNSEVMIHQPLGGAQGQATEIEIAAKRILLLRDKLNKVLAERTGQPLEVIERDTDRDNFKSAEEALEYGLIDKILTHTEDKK
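Purified B. subtilis ClpP, 10 microg/mL final in Tris/HCl pH8 with KCl, BSA, glycerol and Tween-20, cleaved an Abz/nitrotyrosine-quenched decapeptide. Fluorescence (ex 320, em 430) was read at 0 and 20 min at room temperature. Delta was normalized to 5.8 microM ADEP and DMSO/no-enzyme controls.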
DRD3 antagonist: qHTS of D3 Dopamine Receptor Antagonist: qHTS; D(3) dopamine receptor (Homo sapiens), P35462; D3R cells, DiscoveRx beta-arrestin luminescence, antagonist mode; hits give low values; max response, negative = inhibition, %; hit rate 2.5% among 360,000; in the data active means max response below about -50%; inconclusive means no clear call, values can overlap the other calls; further: on the % scale 0 is the no-effect control and ±100 the full control effect
Target sequence (P35462 whole entry, looked up): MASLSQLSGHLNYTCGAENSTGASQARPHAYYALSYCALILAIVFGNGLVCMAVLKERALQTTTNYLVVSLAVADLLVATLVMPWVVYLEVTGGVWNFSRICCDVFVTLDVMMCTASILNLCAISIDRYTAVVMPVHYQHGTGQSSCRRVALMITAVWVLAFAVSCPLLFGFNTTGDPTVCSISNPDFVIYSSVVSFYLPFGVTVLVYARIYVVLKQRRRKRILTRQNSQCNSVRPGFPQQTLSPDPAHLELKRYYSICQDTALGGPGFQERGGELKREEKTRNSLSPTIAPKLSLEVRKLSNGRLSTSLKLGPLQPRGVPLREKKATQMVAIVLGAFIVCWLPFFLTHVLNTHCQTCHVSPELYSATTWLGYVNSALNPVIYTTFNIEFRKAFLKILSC
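Cells expressing the human receptor were seeded at 1500 cells/well, incubated overnight at 37 degrees C in 5% CO2, then exposed to library compounds with dopamine controls for 90 minutes at 37 degrees C before luminescent detection.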
DT40 TDP1 no CPT: qHTS for Inhibitors of human tyrosyl-DNA phosphodiesterase 1 (TDP1): qHTS in cells in absence of CPT. AID 686978, 2013. Potency, µM (highest dose often 46.2 µM), for inactives: top-dose activity change, negative = growth inhibition, most hits filed as inhibitors. hit rate 15% among 420,000. DT40 Tdp1-/- hTDP1 cells, no CPT, ATP luminescence, 48 h; further: potency means the concentration at half of the fitted maximal effect; on the % scale 0 is the no-effect control and ±100 the full control effect; nearly all actives have a fitted effect of over 55% in size
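Compound effects on proliferation are scored in DT40 Tdp1-/-;hTDP1 cells in the absence of CPT. ATP levels (CellTiter-Glo luminescence) are recorded after a ≥48 hr, 37 °C incubation.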
TDP1 cell CPT: qHTS for Inhibitors of human tyrosyl-DNA phosphodiesterase 1 (TDP1): qHTS in cells in presence of CPT; chicken DT40 Tdp1-/-;hTDP1 cells + 20 nM CPT, ATP luminescence, 48 h; Potency, µM (highest dose often 46.2 µM), inactives show at the top dose activity change, negative = growth inhibition, hits mostly inhibitors; hit rate 12% among 420,000; AID 686979, 2013; further: potency means the concentration at half of the fitted maximal effect; on the % scale 0 is the no-effect control and ±100 the full control effect; nearly all actives have a fitted effect of over 55% in size
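Chicken DT40 Tdp1-/- cells complemented with human TDP1, 400 cells/well, exposed to compounds plus 20 nM camptothecin for at least 48 h at 37 C; viability read as ATP content by CellTiter-Glo luminescence.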
IL-1B inflam inh: qHTS for Inhibitors of Inflammasome Signaling: IL-1-beta AlphaLISA Primary Screen; THP-1 LPS/ATP IL-1B secretion, AlphaLISA, 16 h; hits give low values; hit rate 4.7% among 360,000; activity change, % at 57.5 µM; AID 743279, 2014; in the data active means activity change below about -50%; inconclusive means mostly about -30% to -49%; further: on the % scale 0 is the no-effect control and ±100 the full control effect
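Secreted IL-1B measured by AlphaLISA bead assay after 16 h compound exposure of THP-1 cells; compounds (final up to 57.5 uM) added 1 h before LPS (250 ng/mL) and ATP (1.25 mM) stimulation; lower signal means less secretion.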
DRD3 agonist: qHTS of D3 Dopamine Receptor Agonist: qHTS; D(3) dopamine receptor (Homo sapiens), P35462; D3R DiscoveRx beta-arrestin cells, luminescence, 90 min; max activation, %; hit rate 0.58% among 410,000; AID 652048, 2013; in the data active means max activation above about 30%; further: 0% is about no effect
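Agonist mode: compounds and dopamine controls were applied to plated cells for 90 min at 37 degrees C after an overnight attachment at 1500 cells/well. Luminescent read-out followed 30 - 60 minutes at room temperature with DiscoveRx detection reagent.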
* hit, by the source's call; [ ] = dose if it differs, or a comment. Unless noted, the call rests on the fitted dose curve; in most records, active means well fitted inhibition curve with a large enough effect; inconclusive means small, poorly fitted or top-dose-only effect; inactive means flat fitted curve, though single readings scatter.

For COc1cccc(CN2CCN(Cc3[nH]c4ccccc4c3C)CC2CCO)c1 (stereo unspecified) the results were DRD3 antagonist -6.5, DT40 TDP1 no CPT inconclusive, TDP1 cell CPT inconclusive, IL-1B inflam inh -78.3* and DRD3 agonist -3.3.
Screening CCOC(=O)c1c(-c2ccccc2)csc1NC(=O)c1nn(CC)cc1Br returned ClpP mod 31.6µM*, DRD3 antagonist 36.3, DT40 TDP1 no CPT inconclusive, TDP1 cell CPT inconclusive, IL-1B inflam inh -66.7* and DRD3 agonist 18.4.
`Cc1ccccc1C(=O)Nc1nnc(-c2ccc(F)cc2)o1` gave ClpP mod -0.7%, DRD3 antagonist -20.6, DT40 TDP1 no CPT 5.8µM*, TDP1 cell CPT 6.51µM*, IL-1B inflam inh 68.7 and DRD3 agonist -16.9.
For COc1ccc(NC(=O)C(c2ccccc2)N(C)C(=O)c2ccc(=O)[nH]c2)cc1 (stereo unspecified) the results were ClpP mod 1.3%, DRD3 antagonist 4.7, DT40 TDP1 no CPT 1.5%, TDP1 cell CPT -0.4%, IL-1B inflam inh 10.6 and DRD3 agonist 3.5.
For O=C(Nc1cccc(C(=O)N2CCOCC2)c1)c1ccccc1Cl the results were ClpP mod -1.2%, DRD3 antagonist -17.3, DT40 TDP1 no CPT -11.9%, TDP1 cell CPT -11.0%, IL-1B inflam inh 0.3 and DRD3 agonist -8.9.
`COc1ccc(OC)c(-c2csc(NC(=O)Cc3ccc(F)cc3)n2)c1` gave DRD3 antagonist 18.6, DT40 TDP1 no CPT inconclusive, TDP1 cell CPT -0.8%, IL-1B inflam inh -69.0* and DRD3 agonist -1.3.
`COc1ccc(-c2csc(NC(=O)c3ccc(S(=O)(=O)N4CCc5ccccc5C4)cc3)n2)cc1` gave ClpP mod -1.6%, DRD3 antagonist -19.0, DT40 TDP1 no CPT inconclusive, TDP1 cell CPT -13.0%, IL-1B inflam inh 13.9 and DRD3 agonist 3.6.
Screening CCOc1ccc(CCNC(=O)COC(=O)c2ccc(OC(C)C)cc2)cc1OCC returned ClpP mod -2.5%, DRD3 antagonist -53.1*, DT40 TDP1 no CPT inconclusive, TDP1 cell CPT -28.2%, IL-1B inflam inh -12.0 and DRD3 agonist 0.6.
COCCN1Cc2cccc(C(=O)Nc3ccc(C)c(F)c3)c2C1=O was read as ClpP mod 5.4%, DT40 TDP1 no CPT inconclusive, TDP1 cell CPT inconclusive and DRD3 agonist -0.6.
CCOC(=O)C[C@H]1c2ccccc2S(=O)(=O)N1Cc1cccc(C(F)(F)F)c1 was read as ClpP mod -1.2%, DRD3 antagonist -8.8, DT40 TDP1 no CPT 12.6µM*, TDP1 cell CPT inconclusive, IL-1B inflam inh 22.6 and DRD3 agonist 10.6.
`O=C(Oc1cccc2cccnc12)c1cccc(-n2cnnn2)c1` gave ClpP mod 3.2%, DRD3 antagonist 3.7, DT40 TDP1 no CPT 18.4µM*, TDP1 cell CPT inconclusive, IL-1B inflam inh 0.9 and DRD3 agonist 7.3.
Screening CC(=O)Nc1ccc(NS(=O)(=O)c2ccc(-c3cnc(C4CC4)o3)cc2)cc1 returned ClpP mod -4.1%, DRD3 antagonist 15.0, DT40 TDP1 no CPT 6.4%, TDP1 cell CPT -25.7%, IL-1B inflam inh 2.7 and DRD3 agonist 7.0.
Screening COc1cc(=O)n2c(c1C(=O)NCc1ccco1)CCN(C(=O)c1ccc(C)c(C)c1)CC2 returned DT40 TDP1 no CPT -4.9% and TDP1 cell CPT -17.2%[9.04 µM].
Screening Cc1nn(CC(=O)NCCCN2CCCCC2)c(=O)c2cccn12 returned ClpP mod 1.4%, DRD3 antagonist 6.0, DT40 TDP1 no CPT -7.2%, TDP1 cell CPT 0.1%, IL-1B inflam inh -0.7 and DRD3 agonist -2.8.
CC(C)c1nc(C(=O)N2CCOc3ccc(CN4CCN(c5ccccn5)CC4)cc3C2)cs1 was read as DT40 TDP1 no CPT 14.6µM* and TDP1 cell CPT -17.6%[9.04 µM].
For COc1ccccc1OCC(=O)Nc1nc(-c2ccc(Br)cc2)ns1 the results were ClpP mod -1.5%, DT40 TDP1 no CPT -29.3%, TDP1 cell CPT -33.4% and DRD3 agonist 15.1.
CCN(c1ccccc1)S(=O)(=O)c1ccc(Cl)c(NC(=O)CNC(C)c2ccccc2)c1 (stereo unspecified) was read as ClpP mod 0.9%, DRD3 antagonist 4.2, DT40 TDP1 no CPT inconclusive, TDP1 cell CPT 20.6µM*, IL-1B inflam inh -10.2 and DRD3 agonist 3.8.
CCOc1ccc(NS(=O)(=O)c2ccc(-c3cnc(C4CC4)o3)cc2)cc1 was read as ClpP mod 0.5%, DRD3 antagonist 2.0, DT40 TDP1 no CPT 9.2µM*, TDP1 cell CPT inconclusive, IL-1B inflam inh 38.6 and DRD3 agonist 9.3.
For O=C(Nc1nc(-c2ccccc2)c(-c2ccccc2)o1)c1ccc(F)cc1 the results were ClpP mod inconclusive, DRD3 antagonist -100.1*, DT40 TDP1 no CPT 8.2µM*, TDP1 cell CPT 9.2µM*, IL-1B inflam inh 10.1 and DRD3 agonist -28.2.
COc1ccc(-c2c3c(nc4sc(C(=O)Nc5ccc(F)cc5)c(N)c24)CC(C)(C)CC3=O)cc1 was read as ClpP mod -1.5%, DT40 TDP1 no CPT 14.6µM*, TDP1 cell CPT inconclusive and DRD3 agonist 8.2.
COC(=O)[C@@H](Cc1ccccc1)NC(=O)NCCc1ccc(OC)c(OC)c1 was read as ClpP mod -2.0%, DRD3 antagonist 1.9, DT40 TDP1 no CPT -34.1%, TDP1 cell CPT -1.7%, IL-1B inflam inh 3.2 and DRD3 agonist -0.5.
`CC1CCN(S(=O)(=O)N2CCCC(C(=O)NCc3ccccc3Cl)C2)CC1` (stereo unspecified) gave ClpP mod 1.0%, DRD3 antagonist inconclusive, DT40 TDP1 no CPT -21.0%, TDP1 cell CPT -18.8%, IL-1B inflam inh -14.6 and DRD3 agonist -8.2.
For CCCCCNC(=O)c1cc(S(=O)(=O)N2CCCCC2)ccc1F the results were ClpP mod -0.4%, DRD3 antagonist -5.2, DT40 TDP1 no CPT -12.2%, TDP1 cell CPT 2.6%, IL-1B inflam inh 9.0 and DRD3 agonist -3.0.
CCOc1ccc(N(Cc2cc3cc(OC)ccc3[nH]c2=O)C(=O)C2CCCO2)cc1 (stereo unspecified) was read as ClpP mod inconclusive, DRD3 antagonist inconclusive, DT40 TDP1 no CPT 18.4µM*, TDP1 cell CPT inconclusive, IL-1B inflam inh -11.4 and DRD3 agonist 4.2.

Compound activity from PubChem.
